# The list is not random: actives were taken first. Their share in the collection is about 27%.
# CYP2C19 inhib: blocks human cytochrome P450 2C19. P33261. CYP2C19 Supersomes, luciferin-H EGE luminescence, 30 min. inhibition, % at 5 µM. actives 21% (n = 96,000). AID 778;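 active = CYP2C19 inhibition above a set limit at 5 µM in the primary screen, cut at about 50% in these data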
# Target sequence (P33261 whole entry, looked up): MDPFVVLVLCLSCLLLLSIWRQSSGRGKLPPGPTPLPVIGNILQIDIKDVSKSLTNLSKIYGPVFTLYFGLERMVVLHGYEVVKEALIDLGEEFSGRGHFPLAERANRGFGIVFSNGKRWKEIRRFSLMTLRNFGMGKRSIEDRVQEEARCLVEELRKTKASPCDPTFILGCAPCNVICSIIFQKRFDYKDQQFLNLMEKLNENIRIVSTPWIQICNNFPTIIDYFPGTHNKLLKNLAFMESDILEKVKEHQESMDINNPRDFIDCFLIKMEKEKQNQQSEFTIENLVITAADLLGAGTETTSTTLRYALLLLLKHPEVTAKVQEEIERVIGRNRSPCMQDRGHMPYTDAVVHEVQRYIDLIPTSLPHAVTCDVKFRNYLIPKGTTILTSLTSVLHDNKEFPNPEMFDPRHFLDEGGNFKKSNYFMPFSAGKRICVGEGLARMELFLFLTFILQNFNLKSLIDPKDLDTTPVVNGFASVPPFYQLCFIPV
# CYP2C19 act: activators of human cytochrome P450 2C19. P33261. recombinant CYP2C19, luciferin-H EGE luminescence; active compounds read high; 0 = fully inhibited enzyme, 1 = untreated enzyme. activation factor at 5 µM. 96,000 tested, under 10 active;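 active = activation factor of at least 2 at 5 µM in the primary screen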
# CYP2C9 activ: activators of human CYP2C9. P11712. recombinant CYP2C9, luciferin-H conversion, luminescence; active compounds read high; factor 1 = untreated enzyme, 0 = blocked. activation factor at 5 µM. actives 1.4% (n = 96,000). AID 1024;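 active = activation factor of 2 or more for CYP2C9 at a 5 µM dose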
# CYP2C9 inhib: human CYP2C9 inhibition; inhibition, % at 5 µM; actives 20% (n = 96,000); CYP2C9 Supersomes, luciferin-H conversion, luminescence; P11712;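 active = blocking of liver enzyme CYP2C9 beyond about 50% at 5 µM, limit read from the data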
# sEH inh: soluble epoxide hydrolase (human) inhibition. P34913. recombinant human sEH enzymatic activity assay. inhibition, % at 2 µM. actives 0.34% (n = 91,000). AID 707; in the data active = inhibition above about 80%
# sEH act: activators of human soluble epoxide hydrolase; P34913; purified human sEH enzymatic activity, activator screen; activation, % at 2 µM; actives 0.04% (n = 91,000); AID 717; in the data active = activation above about 37%
# Numbers stand for hits; n = inactive; x = no result given.
SMILES,CYP2C19 inhib,CYP2C19 act,CYP2C9 activ,CYP2C9 inhib,sEH inh,sEH act
Cc1cc(C)nc(NC(=O)CSc2nnnn2-c2ccccc2)n1,52,n,n,n,n,n
CN(C(=O)CSC1=Nc2ccccc2C2=NC(c3ccccc3)C(=O)N12)C1CCCCC1 (centres undefined),n,n,n,n,n,n
O=C(Nc1ccccc1Cl)C1CCCN(S(=O)(=O)c2ccc(F)cc2)C1 (centres undefined),71.3,n,n,n,n,n
Cc1ccc(S(=O)(=O)N2CCC(C(=O)OC(C)C(=O)NCc3ccc4c(c3)OCO4)CC2)cc1 (centres undefined),73,n,n,n,n,n
CC(C)C(=O)OCCN=C1NS(=O)(=O)c2ccccc21,n,n,n,n,n,n
O=C(CCC(=O)OCC(=O)c1cccc([N+](=O)[O-])c1)Nc1ccccc1Cl,n,n,n,n,n,n
O=c1c2ccccc2ncn1CCCSc1ccccc1,78,n,n,n,n,n
CC(C)(C)NC(=O)c1ccc(NC(=O)C2COc3ccccc3O2)cc1 (centres undefined),n,n,n,n,x,x
COC(=O)c1cc(NC(=O)CN2C(=O)CSC2=O)ccc1Cl,n,n,n,69,n,n
COc1ccc(N/N=C(/C#N)S(=O)(=O)c2nsc(C)c2C#N)cc1,n,n,n,82,n,n
COc1cccc(/C=N\NC(=O)C2C(=O)NCC2c2ccccc2)c1O (centres undefined),n,n,n,n,n,n
CCn1ncc(Cl)c1C(=O)NC(C)c1ccccc1 (centres undefined),62,n,n,n,n,n
O=C(c1ccc(CNc2c(N3CCOCC3)c(=O)c2=O)cc1)N1CC=C(c2ccccc2)CC1,n,n,n,59,x,x
O=C(COc1ccc(Cl)cc1)N/N=C/CCc1ccccc1,52,n,n,n,n,n
O=C(CCc1ccccc1)N1CCN(c2ccc(Cl)cc2)CC1,50,n,n,n,n,n
CCS(=O)(=O)N1CCCC(C(=O)NCCCN2CCCC2=O)C1 (centres undefined),n,n,n,n,x,x
CCc1ccccc1N1C[C@@]23C=C[C@@H](O2)C(C(=O)OCC(C)C)[C@H]3C1=O (some centres undefined),n,n,n,n,n,n
CCCCOC(=O)Sc1nc2ccccc2o1,58,n,n,52,n,n
COc1ccc(NC(=O)c2cc3c(s2)CCC3)cc1S(=O)(=O)N1CCOCC1,n,n,n,n,n,n
Cc1ccc(/C=N/Nc2ncc(Cl)cc2Cl)s1,n,n,n,n,n,n
CC(CN1CCCCC1)OC(=O)C1c2ccccc2Oc2ccccc21 (centres undefined),72,n,n,n,n,n
COc1ccc2oc(=N)c(-c3nnc4n3CCCCC4)cc2c1,n,n,n,n,n,n
CC(C)(C)NS(=O)(=O)c1ccc(-c2csnn2)s1,93,n,n,n,n,n
Cc1ccc(-c2nc3ccccc3c(=O)n2CCCn2ccnc2)cc1,n,n,n,n,n,n
O=C(Cn1nnc(-c2ccccc2Cl)n1)N/N=C/c1ccc2c(c1)OCO2,n,n,n,n,n,n
SMILES,CYP2C19 inhib,CYP2C19 act,CYP2C9 activ,CYP2C9 inhib,sEH inh,sEH act
COc1ccc(OC)c(NC(=O)CSc2ccccc2)c1,57,n,n,n,n,n
CC1(C)C(=O)NCCN1C(=O)CCC(=O)O,x,x,x,x,n,n
COc1ccc(C2CCCN2C(=O)c2cccs2)cc1 (centres undefined),n,n,n,n,n,n
COC(=O)c1sc(NC(=O)C2CCCO2)c(C(=O)OC)c1C (centres undefined),51,n,n,n,n,n
CCCc1nc2ccccc2[nH]1,n,n,n,n,n,n
COc1ccc(S(=O)(=O)N(C)CC(=O)N2CCN(c3ccc(F)cc3)CC2)cc1OC,n,n,n,n,n,n
CC(=O)N(CC(C)(C)CC=C(C)C)c1ccccc1,52,n,n,n,x,x
Cn1cc(CC(=O)NCCCN2CCCC2)c2ccccc21,n,n,n,n,n,n
O=C1NC2(CCCCC2)N=C1c1ccc(Br)cc1,57,n,n,n,n,n
O=C1CNC(=O)N1CC(=O)N1CCCc2ccccc21,n,n,n,n,n,n
O=C(CN1CCN(c2ccc(F)cc2)CC1)N1CCC(Cc2ccccc2)CC1,54,n,n,69,n,n
CCCOc1ccc(NC(=O)CC2C(=O)N(CC)C(=S)N2Cc2cccs2)cc1 (centres undefined),82,n,n,52,n,n
CCn1c(=O)c(=O)[nH]c2cc(C(=O)NC3CCCc4ccccc43)ccc21 (centres undefined),n,n,n,n,x,x
COc1cccc(COc2ccccc2C2Nc3ccc(Br)cc3C(=O)N2NC(=O)c2ccncc2)c1 (centres undefined),68.9,n,n,84.8,n,n
CN(C)CCCC1(O)c2ccccc2C=Cc2ccccc21,x,x,x,x,n,n
CCc1nnc(NC(=O)C2Cc3ccccc3CN2S(=O)(=O)c2cccs2)s1 (centres undefined),61.1,n,n,63.4,n,n
COc1ccc([N+](=O)[O-])cc1NC(=S)NC(NC(=O)Cc1ccc(OC)c(OC)c1)C(Cl)(Cl)Cl (centres undefined),n,n,n,58,n,n
CCCCCn1c(SCC(=O)OCC)nc2cc(C(=O)NCc3ccco3)ccc2c1=O,n,n,n,n,n,n
COc1ccc(CCNC(=O)c2sc(=S)n(C)c2N)cc1,n,n,n,60,n,n
CCOc1cc2[nH]c(=S)n(CC3CCCN3CC)c(=O)c2cc1OCC (centres undefined),n,n,n,n,x,x
O=C(NCCC1=CCCCC1)C1CCCN(S(=O)(=O)c2cnc[nH]2)C1 (centres undefined),96,n,n,66,x,x
COCCN(C(=O)c1ccco1)C(C(=O)NC1CCCC1)c1cccs1 (centres undefined),x,x,x,x,n,n
COC(=O)C1=C(C)NC(=O)C1(Nc1ccc(Cl)cn1)C(F)(F)F (centres undefined),70,n,n,n,n,n
COc1cc(OC)c(OC)cc1/C=N/N(C)c1ccccc1,n,n,n,70,n,n
O=C(C1CCCN(Cc2ccccc2Br)C1)N1CCCCC1 (centres undefined),n,n,n,n,n,n
SMILES,CYP2C19 inhib,CYP2C19 act,CYP2C9 activ,CYP2C9 inhib,sEH inh,sEH act
COc1ccccc1Cn1c(-c2ccccc2OC)nc2ccccc21,n,n,n,n,n,n
Cn1c(C(=O)NCCN2CCc3ccccc3C2)cc2c(=O)n(C)c3ccccc3c21,n,n,n,n,x,x
CCc1nnc(NC(=O)CSc2nccn2-c2cc(C)cc(C)c2)s1,n,n,n,58,n,n
CN(C)CCCN1C(=O)C(=O)/C(=C(/O)c2ccc3c(c2)OCO3)C1c1cccnc1 (centres undefined),x,x,x,x,n,n
COCc1nnc(NC(=O)CCCCCN2C(=O)c3ccccc3C2=O)s1,n,n,n,63,n,n
C=CCSc1nc2sc(-c3ccccc3)cc2c(=O)n1N,n,n,n,50,n,n
c1cncc(CNc2c3c(nc4nnnn24)CCCC3)c1,68.0,n,n,n,x,x
COC(=O)c1ccccc1NC(=O)c1cc(OC)cc(OC)c1,n,n,n,n,n,n

# Source: PubChem BioAssay (several laboratories)
